# Test results from PubChem BioAssay (NCATS).
# Results filed as inconclusive are left out. Activity calls are given as the source filed them. Unless noted, the rule behind the calls is not given here.
# How the values were obtained:
# [1] = qHTS profiling of the MIPE4 collection as inhibitors of Plasmodium falciparum (3D7) proliferation (AID 743344);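 note: scaled between DMSO vehicle wells and 0.29 µM artemisinin as full inhibition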; settings: P. falciparum 3D7 in erythrocytes, SYBR Green DNA fluorescence, 72 h; at 28.5 µM unless noted
# In short: (§1)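 Parasite DNA was quantified by SYBR Green I fluorescence (ex 485, em 535 nm) after overnight lysis in saponin/Triton buffer at room temperature. Cultures at 0.3% parasitemia and 2.5% hematocrit were first exposed to compound for 72 h at 37 C; signals were normalised to artemisinin (0.29 uM) and vehicle wells.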
# [2] = qHTS profiling of the MIPE4 collection as inhibitors of Plasmodium falciparum (DD2) proliferation (AID 743345); settings: P. falciparum Dd2 in erythrocytes, SYBR Green DNA, 72 h; at 28.5 µM unless noted
# In short: as §1
# [3] = qHTS profiling of the MIPE4 collection as inhibitors of Plasmodium falciparum (DD2) proliferation (Rep 2) (AID 743346); settings: P. falciparum Dd2 in erythrocytes, SYBR Green DNA, 72 h; at 28.5 µM unless noted
# In short: as §1
# [4] = qHTS profiling of the MIPE4 collection as inhibitors of Plasmodium falciparum (HB3) proliferation (AID 743347);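 note: plate controls were DMSO vehicle wells for no effect and artemisinin wells for full effect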; settings: P. falciparum HB3 in erythrocytes, SYBR Green DNA, 72 h; at 28.5 µM unless noted
# In short: as §1
# [5] = High-throughput drug toxicity screening in the BPDCN cell line Gen2.2 (AID 1224824); settings: Gen2.2 BPDCN cells; at 45.8 µM (top of the series) unless noted;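 note: cells exposed to compounds for 48 h before reading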
# In short: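 Gen2.2, 500 cells/well, phenol red-free RPMI/10% FBS/Pen-Strep; 48 h cpd, 37 °C/5% CO2; CTG lum, 15 min RT. Norm: DMSO = 100%, bortezomib 9.2 uM final = 0%.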
# [6] = High-throughput drug toxicity screening in the BPDCN cell line Cal-1 (AID 1224825); settings: Cal-1 BPDCN cell viability, qHTS; at 45.8 µM (top of the series) unless noted
# In short: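 CellTiter-Glo luminescence after 48 h compound exposure; percent activity scaled with DMSO as 100% and bortezomib (9.2 uM final) as 0%. Cal-1 cells seeded at 500/well in RPMI, 10% FBS, no phenol red.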
# [7] = qHTS assay for measurement of the activity of small molecule inhibitors on Zika virus induced Caspase-3 activity in human astrocytoma cells (AID 1224859; active = well fitted curve in the direction sought with a large enough effect; an effect the other way counts as inactive or inconclusive;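 note: plate controls were ZIKV-infected untreated cells for no effect and uninfected cells for full effect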)
# In short: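 Luminescence read-out (Caspase-Glo 3/7, 30 min RT) of caspase activity in SNB-19 cells infected 6 h with ZIKV, 2 FFU/cell, after 1 h compound pretreatment; % inhibition from induction normalised to uninfected (0%) and infected (100%) wells.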
# [8] = qHTS profiling for inhibitors of Plasmodium falciparum (DD2) proliferation (AID 743323); settings: lower = more inhibition; at 28.7 µM (top of the series)
# In short: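 1536-well qHTS; infected RBCs 0.3% parasitemia/2.5% Hct final; cpd 72 h 37 C 5% CO2; lysis buffer + SYBR Green I, o/n RT dark; FI 485/535; norm. to 0.29 uM artemisinin and DMSO, plate-stack corrected.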
# [9] = qHTS Assay for Identifying Gametocytocidal Compounds (AID 743244; active = well fitted curve in the direction sought with a large enough effect; an effect the other way counts as inactive or inconclusive; note: potency is the fitted concentration of half-maximal effect;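 for max response: % is set by controls: 0 for no effect and ±100 for the full control effect; actives lower the fluorescent signal which means gametocytes are killed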); settings: P. falciparum 3D7 stage III-V gametocytes, alamarBlue, 72 h; max response: stronger effect = lower value
# In short: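 P. falciparum 3D7 stage III–V gametocytes (20,000 cells/well) were exposed to compounds for 72 h at 37 °C, 5% CO2. AlamarBlue was then added for 24 h; decreased resorufin fluorescence (Ex 525/Em 598 nm) indicated loss of viability.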
# [10] = qHTS profiling for inhibitors of Plasmodium falciparum (3D7) proliferation (AID 743322);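 note: infected erythrocytes exposed to compound for 72 h before lysis; 100% = DMSO vehicle wells and 0% = 0.29 µM artemisinin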; settings: P. falciparum 3D7 proliferation; at 28.7 µM (top of the series)
# In short: as §1
# [11] = qHTS profiling for inhibitors of Plasmodium falciparum (HB3) proliferation (AID 743324; active = well fitted curve in the direction sought with a large enough effect; an effect the other way counts as inactive or inconclusive;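 note: 100% = DMSO vehicle wells and 0% = artemisinin-treated control wells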); settings: Plasmodium falciparum HB3 blood-stage proliferation; at 28.7 µM (top of the series)
# In short: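 SYBR Green fluorescence (485 ex/535 em) of lysed cultures, incubated overnight at room temperature in the dark, quantifies parasite DNA. Infected erythrocytes at 0.3% parasitemia and 2.5% hematocrit were exposed 72 h; values normalized to DMSO and 0.29 uM artemisinin controls.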
SMILES,"parasite growth, % of DMSO control [1]","parasite growth remaining, % of DMSO control (lower = more inhibition) [2]","parasite growth, % of control (lower = inhibition) [3]","growth, % of control [4]","cell viability, % of control (lower = more cytotoxic) [5]",viability (% of control) [6],Potency [7],"activity, percent of control [8]",Potency [9],remaining parasite growth % (stronger effect = lower value) [10],"remaining proliferation (% of control), lower = more inhibition [11]",max response [9]
COc1cccc2c(NCc3ccccc3)nc(-n3c(N)nc4ccccc43)nc12,5.92%,5.67%,11.4%,3.05%,3.5%,2.1%,inactive,,,,,
CCn1nnc2c(N3CCOCC3)nc(-c3ccc(NC(=O)Nc4ccc(C(=O)N5CCN(C)CC5)cc4)cc3)nc21,6.79%,6.26%,13.6%,5.28%,28.1%,26.6%,inactive,,,,,
CC1(O)CC(c2nc(-c3ccc4ccc(-c5ccccc5)nc4c3)c3c(N)nccn23)C1 (configuration not stated),9.23%,19%,10.7%,5.32%,117%,8.23%,inactive,2.21%,,,,
Cc1coc2c1C(=O)C(=O)c1c-2ccc2c1CCCC2(C)C,5.71%,9.98%,26.2%,4.66%,93.2%,83.1%,inactive,,,,,
C#Cc1cccc(Nc2ncnc3cc(OC)c(OCCCCCCC(=O)NO)cc23)c1,5.53%,6.37%,11.2%,3.1%,44.2%,3.6%,inactive,0.0372%,1710 nM (active),-1.67%,-0.395%,
C[C@]12CC[C@H](O)CC1=CCC1C2CC[C@]2(C)C(n3cnc4ccccc43)=CCC12 (some centres not stated),6.89%,72.8%,21.9%,9.11%,109%,91.9%,,,,,,
CNC(=O)c1nn(C)c2c1C(C)(C)Cc1cnc(Nc3ccc(N4CCN(C)CC4)cc3)nc1-2,6.38%,11.1%,6.77%,3.32%,3.63%,3.8%,inactive,,,,,
CC(C)(O)CCc1ccc(OCc2cc(-c3cccc(OC(F)F)c3)c3ncccc3c2)cc1,111%,93%,102%,102%,132%,75.3%,,37.1%,,,15.5%,9.3% (inactive)
